# Source: PubChem BioAssay (NCATS)
# Inconclusive results are not listed. A call without a number means that no potency is given here. The source made the active and inactive calls. Calls come from the whole dose curve; as a rule, active = well fitted inhibition curve with a large enough effect; inconclusive = small, poorly fitted or top-dose-only effect; inactive = flat fitted curve, though single readings scatter.
# Target: Ubiquitin carboxyl-terminal hydrolase 1 (Homo sapiens) (UniProt O94782)
# Assay: Inhibitors of USP1/UAF1: Pilot qHTS (AID 504865);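 note: rhodamine fluorescence freed from ubiquitin-rhodamine substrate followed over time; top concentration of the series differs between compounds; nearly all actives have a fitted effect of over 35% in size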
# Details: purified USP1/UAF1, Ub-rhodamine cleavage fluorescence; series mostly up to 114 µM
# How it was run: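 Kinetic fluorescence assay: 1nM USP1/UAF1, 15 min compound preincubation, then 150nM Ub-Rho; 480/540 nm.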
# Chain of Ubiquitin carboxyl-terminal hydrolase 1 (Homo sapiens) (O94782 whole entry, looked up): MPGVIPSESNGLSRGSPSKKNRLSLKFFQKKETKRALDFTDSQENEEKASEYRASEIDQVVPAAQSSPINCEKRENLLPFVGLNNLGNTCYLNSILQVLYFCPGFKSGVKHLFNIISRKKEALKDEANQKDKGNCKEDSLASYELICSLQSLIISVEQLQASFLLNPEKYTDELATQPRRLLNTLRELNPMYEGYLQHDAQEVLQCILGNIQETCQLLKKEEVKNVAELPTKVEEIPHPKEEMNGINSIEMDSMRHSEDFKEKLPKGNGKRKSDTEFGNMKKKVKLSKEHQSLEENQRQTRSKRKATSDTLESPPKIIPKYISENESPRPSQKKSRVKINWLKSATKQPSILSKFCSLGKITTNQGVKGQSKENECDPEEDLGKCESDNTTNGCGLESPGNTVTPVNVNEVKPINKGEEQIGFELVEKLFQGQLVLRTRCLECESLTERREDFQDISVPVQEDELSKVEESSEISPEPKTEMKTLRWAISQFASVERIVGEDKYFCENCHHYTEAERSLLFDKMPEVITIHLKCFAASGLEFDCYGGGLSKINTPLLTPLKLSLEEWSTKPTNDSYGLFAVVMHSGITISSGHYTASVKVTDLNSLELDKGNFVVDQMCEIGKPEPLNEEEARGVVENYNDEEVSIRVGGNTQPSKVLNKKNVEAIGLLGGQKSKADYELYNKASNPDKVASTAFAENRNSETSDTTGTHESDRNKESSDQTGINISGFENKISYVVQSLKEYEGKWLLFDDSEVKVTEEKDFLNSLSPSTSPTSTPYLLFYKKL
row,Compound,Potency
1,N[C@H](C(=O)O)c1ccc(C(=O)O)c(O)c1,inactive
2,O=C(O)Cc1cc2ccccc2nc1C(=O)O,inactive
3,CC(N)=NCCC[C@H](N)C(=O)O,inactive
4,N[C@@H]1CCN(O)C1=O,inactive
5,CC(C)SC(=N)N,inactive
6,O=C(O)COc1ccc(OCCNC[C@@H](O)COc2ccccc2)cc1,inactive
7,N[C@H](Cc1cnc[nH]1)C(=O)O,inactive
8,N[C@H](CCC(=O)NCC(=O)O)C(=O)O,inactive
9,CC1=C(\C=C/C(C)=C/C=C\C(C)=C\C(=O)O)C(C)(C)CCC1,inactive
10,CCC(=O)O[C@H](CC(=O)O)C[N+](C)(C)C,inactive
11,C[C@@](N)(C(=O)O)c1ccc(P(=O)(O)O)cc1,inactive
12,C[C@H](C[C@H](N)C(=O)O)C(=O)O,inactive
13,O=C(O)[C@H]1CN(CCCP(=O)(O)O)CCN1,inactive
14,NCCC(=O)O,inactive
15,CCN(Cc1ccncc1)C(=O)[C@@H](CO)c1ccccc1,inactive
16,N[C@@H](C(=O)O)c1ccc(P(=O)(O)O)cc1,inactive
17,C[C@@](N)(C(=O)O)c1ccc(C(=O)O)cc1,inactive
18,N[C@H](C(=O)O)c1nn[nH]n1,inactive
19,N[C@H](C(=O)O)[C@@H]1C[C@@H]1C(=O)O,inactive
20,CNCC[C@H](Oc1ccccc1OC)c1ccccc1,inactive
21,C[C@H](N=C(NC#N)Nc1ccncc1)C(C)(C)C,inactive
22,CC[C@](N)(CCC(=O)O)C(=O)O,inactive
23,CC(N)=NCCCC[C@H](N)C(=O)O,inactive
24,C[C@@H](CCc1ccc(O)cc1)NCCc1ccc(O)c(O)c1,inactive
